Assay results as given in PubChem BioAssay (NCATS).
Results filed as inconclusive are left out. A call without a number means that no potency is given here. The source made the active and inactive calls. Calls come from the whole dose curve; as a rule, active = well fitted inhibition curve with a large enough effect; inconclusive = small, poorly fitted or top-dose-only effect; inactive = no such curve, though single readings can be large or run the other way.

target: Papain (Carica papaya) (UniProt P00784); experiment: Primary qHTS assay for inhibitors of the protease papain (AID 1645873); details: papain Z-FR-AMC cleavage, AMC fluorescence; series mostly up to 49.8 µM;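 note: papain turnover of Z-FR-AMC read as the AMC fluorescence gain over 10 min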
Potency is the fitted concentration of half-maximal effect.

Chain of Papain (Carica papaya) (P00784 whole entry, looked up): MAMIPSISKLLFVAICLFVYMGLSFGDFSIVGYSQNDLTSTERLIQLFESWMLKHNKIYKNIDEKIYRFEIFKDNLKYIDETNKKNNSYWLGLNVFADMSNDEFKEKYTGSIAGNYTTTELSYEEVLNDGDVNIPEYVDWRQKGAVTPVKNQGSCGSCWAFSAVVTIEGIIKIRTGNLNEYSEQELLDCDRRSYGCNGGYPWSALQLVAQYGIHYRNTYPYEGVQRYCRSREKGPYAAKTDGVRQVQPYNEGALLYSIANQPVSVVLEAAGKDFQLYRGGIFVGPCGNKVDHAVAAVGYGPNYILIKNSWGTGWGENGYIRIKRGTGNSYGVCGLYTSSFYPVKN

How did the Potency turn out when `C[C@]12CC[C@@H]3c4ccc(O)cc4CC[C@H]3[C@@H]1CCC2=O` was run?
The Potency was “inactive”.

For `CC(=O)OCC(=O)[C@@]1(O)CC[C@H]2[C@@H]3CCC4=CC(=O)CC[C@]4(C)[C@H]3C(=O)C[C@@]21C`, which Potency is on record?
Its Potency is “inactive”.

How did the Potency turn out when `CSc1ccc2c(c1)C(N1CCN(C)CC1)Cc1ccccc1S2` (centres undefined) was run?
Its Potency is “inactive”.

With `CCN(CC)CCOC(=O)C1(C2CCCCC2)CCCCC1` as the compound, how does the Potency read?
Its Potency is “inactive”.

For `O=C1N=C(O)CN1/N=C/c1ccc(-c2ccc([N+](=O)[O-])cc2)o1`, which Potency is on record?
Its Potency is “inactive”.

With `CC1=C(CC(=O)O)c2cc(F)ccc2/C1=C\c1ccc(S(C)(=O)=O)cc1` as the compound, how does the Potency read?
The Potency was “inactive”.

`Cc1c(O)cccc1C(=O)N[C@@H](CSc1ccccc1)[C@H](O)CN1C[C@H]2CCCC[C@H]2C[C@H]1C(=O)NC(C)(C)C` was tested. Which Potency did it give?
The Potency was “inactive”.

`CN(C)CCOC(C)(c1ccccc1)c1ccccn1` (centres undefined) was tested. Which Potency did it give?
Its Potency is “inactive”.

How did the Potency turn out when `CCN(CC)CCCC(C)Nc1c2ccc(Cl)cc2nc2ccc(OC)cc12` (centres undefined) was run?
The Potency was 17.8 µM (active).

How did the Potency turn out when `CN(C)CCCN1c2ccccc2Sc2ccc(Cl)cc21` was run?
Its Potency is “inactive”.

With `O=C1NC(=O)[C@@]2(CCOc3ccc(F)cc32)N1` as the compound, how does the Potency read?
Its Potency is “inactive”.

Which Potency does the source give for `OCCN1CCN(CCCN2c3ccccc3Sc3ccc(Cl)cc32)CC1` here?
The Potency was “inactive”.

With `CC(C)c1c(C(=O)Nc2ccccc2)c(-c2ccccc2)c(-c2ccc(F)cc2)n1CC[C@@H](O)C[C@@H](O)CC(=O)O` as the compound, how does the Potency read?
Its Potency is “inactive”.

With `NC(=O)c1ncn([C@@H]2O[C@H](CO)[C@@H](O)[C@H]2O)n1` as the compound, how does the Potency read?
Its Potency is “inactive”.

With `COC(=O)C1=C(C)NC(C)=C(C(=O)OC)C1c1ccccc1[N+](=O)[O-]` as the compound, how does the Potency read?
The Potency was “inactive”.

`CCN(CC)CCNC(=O)c1cc(Cl)c(N)cc1OC` was tested. Which Potency did it give?
The Potency was “inactive”.

How did the Potency turn out when `Nc1cc(=O)[nH]c(N)n1` was run?
The Potency was “inactive”.

How did the Potency turn out when `Nc1ncnc2c1ncn2[C@@H]1O[C@H](CO)[C@@H](O)[C@H]1O` was run?
The Potency was “inactive”.

For `CN(C)CCC=C1c2ccccc2CCc2ccccc21`, which Potency is on record?
The Potency was “inactive”.

How did the Potency turn out when `CC(C)(C)c1onc(OCP(=O)(O)O)c1CC(N)C(=O)O` (centres undefined) was run?
The Potency was “inactive”.

With `CCCn1cnc2c1c(=O)n(CCCCC(C)=O)c(=O)n2C` as the compound, how does the Potency read?
Its Potency is “inactive”.

`CNCCC(Oc1ccc(C(F)(F)F)cc1)c1ccccc1` (centres undefined) was tested. Which Potency did it give?
Its Potency is “inactive”.

How did the Potency turn out when `CCCCc1ncc(/C=C(\Cc2cccs2)C(=O)O)n1Cc1ccc(C(=O)O)cc1` was run?
Its Potency is “inactive”.

How did the Potency turn out when `CC1=C(/C=C/C(C)=C/C=C/C(C)=C/C(=O)O)C(C)(C)CCC1` was run?
Its Potency is “inactive”.
